Data reported in ChEMBL document CHEMBL3988442, “University of Dundee, Small-Polar-MMV Screening Library” (2021).
For some assays here: Potency and affinity values are given separately.

How the values were obtained:
Design in all cases: scale not given: direction of the effect not stated beside the values
[1] = biological target: Protein translocase subunit SecA (Escherichia coli (strain K12)) (UniProt P10408); experiment: Assay to Identify E. coli SecA ATPase Inhibitors; type: functional; conditions: 30 µM
Sequence of Protein translocase subunit SecA (Escherichia coli (strain K12)) (P10408 whole entry): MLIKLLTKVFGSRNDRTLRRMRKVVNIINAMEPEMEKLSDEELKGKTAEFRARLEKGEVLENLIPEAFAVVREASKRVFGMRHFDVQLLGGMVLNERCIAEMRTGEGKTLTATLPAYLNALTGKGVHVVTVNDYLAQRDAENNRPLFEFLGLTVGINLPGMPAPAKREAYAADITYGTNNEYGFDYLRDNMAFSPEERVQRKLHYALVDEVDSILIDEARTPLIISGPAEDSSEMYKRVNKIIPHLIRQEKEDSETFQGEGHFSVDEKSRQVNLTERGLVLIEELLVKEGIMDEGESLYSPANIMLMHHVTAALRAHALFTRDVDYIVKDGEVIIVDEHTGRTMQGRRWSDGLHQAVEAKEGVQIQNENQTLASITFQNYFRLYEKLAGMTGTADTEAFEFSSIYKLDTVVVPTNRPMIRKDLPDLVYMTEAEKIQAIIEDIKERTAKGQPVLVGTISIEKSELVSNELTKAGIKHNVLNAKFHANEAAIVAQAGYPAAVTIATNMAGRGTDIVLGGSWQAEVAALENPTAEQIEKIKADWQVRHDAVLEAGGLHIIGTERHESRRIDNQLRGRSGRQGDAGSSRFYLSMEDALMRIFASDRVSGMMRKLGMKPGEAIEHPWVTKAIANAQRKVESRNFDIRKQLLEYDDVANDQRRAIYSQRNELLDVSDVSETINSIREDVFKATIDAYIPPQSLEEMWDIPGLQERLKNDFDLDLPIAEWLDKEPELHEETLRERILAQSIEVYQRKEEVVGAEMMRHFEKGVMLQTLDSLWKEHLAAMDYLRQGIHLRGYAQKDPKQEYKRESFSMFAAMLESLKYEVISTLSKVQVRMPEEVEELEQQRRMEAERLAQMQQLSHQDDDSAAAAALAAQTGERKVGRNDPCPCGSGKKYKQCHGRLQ

[2] = biological target: T1, Ubiquitin-activating enzyme e1, putative (Leishmania donovani (strain BPK282A1)) (UniProt E9BSI1); experiment: Leishmania donovani Ubiquitin Activating Enzyme (LdE1); type: functional; conditions: 30 µM
T1 sequence (whole entry): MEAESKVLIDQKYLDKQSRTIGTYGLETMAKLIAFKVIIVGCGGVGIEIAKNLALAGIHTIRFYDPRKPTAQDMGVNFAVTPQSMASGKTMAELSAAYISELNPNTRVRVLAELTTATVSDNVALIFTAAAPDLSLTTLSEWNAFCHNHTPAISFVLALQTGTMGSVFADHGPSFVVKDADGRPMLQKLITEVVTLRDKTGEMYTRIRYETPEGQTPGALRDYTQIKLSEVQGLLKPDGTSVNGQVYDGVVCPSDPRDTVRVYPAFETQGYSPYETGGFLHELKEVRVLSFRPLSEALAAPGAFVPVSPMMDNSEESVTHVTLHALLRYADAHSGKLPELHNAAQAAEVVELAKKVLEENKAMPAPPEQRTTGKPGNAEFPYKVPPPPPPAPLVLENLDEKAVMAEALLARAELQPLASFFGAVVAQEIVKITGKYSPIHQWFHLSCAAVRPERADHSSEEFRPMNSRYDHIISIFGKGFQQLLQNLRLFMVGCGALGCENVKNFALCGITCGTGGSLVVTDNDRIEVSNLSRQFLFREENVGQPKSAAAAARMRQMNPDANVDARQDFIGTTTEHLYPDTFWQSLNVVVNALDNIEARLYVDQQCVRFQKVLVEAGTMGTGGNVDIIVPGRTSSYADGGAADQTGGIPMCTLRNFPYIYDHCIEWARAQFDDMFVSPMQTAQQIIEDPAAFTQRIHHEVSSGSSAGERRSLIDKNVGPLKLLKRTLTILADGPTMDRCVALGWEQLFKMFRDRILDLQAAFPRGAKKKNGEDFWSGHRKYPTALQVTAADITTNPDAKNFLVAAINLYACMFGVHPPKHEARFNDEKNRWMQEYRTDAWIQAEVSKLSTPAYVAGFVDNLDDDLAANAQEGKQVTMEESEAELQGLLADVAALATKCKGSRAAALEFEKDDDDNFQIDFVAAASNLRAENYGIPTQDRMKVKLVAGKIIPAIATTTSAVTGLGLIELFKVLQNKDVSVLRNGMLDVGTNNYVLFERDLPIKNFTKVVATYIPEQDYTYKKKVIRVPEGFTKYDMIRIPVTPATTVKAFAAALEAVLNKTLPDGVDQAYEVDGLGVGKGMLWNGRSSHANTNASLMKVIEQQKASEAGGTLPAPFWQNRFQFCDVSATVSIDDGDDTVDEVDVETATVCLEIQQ

[3] = biological target: AMP-activated protein kinase, AMPK (Homo sapiens) (UniProt P54646+O43741+P54619+Q9UGJ0+Q9Y478+Q13131+Q9UGI9); experiment: AMP-dependent Kinase enzyme assay. An in vitro enzyme assay that detects ADP turnover that is directly proportional to AMPK activity. This uses naive AMPK that is activated during the assay with MK-8722; type: functional; conditions: 30 µM
[4] = biological target: Sialic acid-binding Ig-like lectin 9 (Homo sapiens) (UniProt Q9Y336); experiment: Hs-Siglec9 ALPHAscreen SOP 20170721; conditions: 10 µM
Sequence of Sialic acid-binding Ig-like lectin 9 (Homo sapiens) (Q9Y336 whole entry): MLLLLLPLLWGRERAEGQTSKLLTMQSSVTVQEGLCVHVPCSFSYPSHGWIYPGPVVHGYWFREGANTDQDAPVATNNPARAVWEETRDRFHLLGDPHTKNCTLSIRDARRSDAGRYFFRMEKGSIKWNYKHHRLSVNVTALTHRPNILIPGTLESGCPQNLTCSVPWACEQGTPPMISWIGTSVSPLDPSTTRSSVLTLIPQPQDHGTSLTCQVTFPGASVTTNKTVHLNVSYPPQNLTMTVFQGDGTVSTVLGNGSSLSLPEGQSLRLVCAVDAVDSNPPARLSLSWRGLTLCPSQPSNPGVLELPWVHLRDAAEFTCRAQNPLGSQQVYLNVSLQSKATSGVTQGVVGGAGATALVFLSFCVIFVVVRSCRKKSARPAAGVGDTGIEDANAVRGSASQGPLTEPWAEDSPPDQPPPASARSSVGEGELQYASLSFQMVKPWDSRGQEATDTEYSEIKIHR

Trypanosoma cruzi = experiment: Trypanosoma cruzi phosphomannomutase and mannose-1-phosphate guanylyltransferase assay; type: functional; conditions: 10 µM
[5] = biological target: T2, Arginase-2, mitochondrial (Homo sapiens) (UniProt P78540); experiment: in vitro enzyme assay to detect the production of urea directly proportional to the activity of Arginase II; type: functional; conditions: 33.3 µM; further: in the data most compounds retested in dose-response had high values
T2 sequence (whole entry): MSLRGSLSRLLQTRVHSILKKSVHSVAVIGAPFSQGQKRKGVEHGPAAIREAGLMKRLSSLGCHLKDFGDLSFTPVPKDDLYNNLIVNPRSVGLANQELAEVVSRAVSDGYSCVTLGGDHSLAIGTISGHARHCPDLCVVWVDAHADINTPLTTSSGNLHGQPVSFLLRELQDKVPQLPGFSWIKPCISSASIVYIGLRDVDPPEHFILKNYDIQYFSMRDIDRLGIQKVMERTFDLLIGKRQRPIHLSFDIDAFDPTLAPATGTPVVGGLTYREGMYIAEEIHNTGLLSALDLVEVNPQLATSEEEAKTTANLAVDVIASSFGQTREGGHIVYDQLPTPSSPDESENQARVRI

[6] = biological target: T3, Proteasome subunit beta (Trypanosoma cruzi) (UniProt O96673); experiment: Trypanosoma cruzi proteasome chymotrypsin-like activity (TcProtChymo) assay.; further: in the data most compounds retested in dose-response had high values; type: functional; conditions: 9.37 µM
T3 sequence (whole entry): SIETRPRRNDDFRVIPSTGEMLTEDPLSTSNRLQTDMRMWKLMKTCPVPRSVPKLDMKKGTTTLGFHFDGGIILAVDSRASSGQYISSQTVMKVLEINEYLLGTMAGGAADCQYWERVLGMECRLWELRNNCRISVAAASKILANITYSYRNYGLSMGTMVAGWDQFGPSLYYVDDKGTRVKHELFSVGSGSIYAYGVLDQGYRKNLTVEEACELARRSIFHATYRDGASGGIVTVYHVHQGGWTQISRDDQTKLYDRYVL

Homo sapiens = species: Homo sapiens; experiment: To identify inhibition of the IFN signalling (Jak-Stat) pathway via expression of an eGFP reporter gene under the control of an IFN-stimulated response element (ISRE) containing MxA promoter.; type: functional; conditions: 30 µM
[7] = biological target: T4, Tyrosyl-tRNA synthetase, putative (Trypanosoma cruzi (strain CL Brener)) (UniProt Q4DSP6); experiment: Trypanosoma cruzi tyrosyl tRNA synthetase (TcYRS) _High Tyrosine SOP; type: functional; conditions: 30 µM; further: in the data most compounds retested in dose-response had high values
T4 sequence (whole entry): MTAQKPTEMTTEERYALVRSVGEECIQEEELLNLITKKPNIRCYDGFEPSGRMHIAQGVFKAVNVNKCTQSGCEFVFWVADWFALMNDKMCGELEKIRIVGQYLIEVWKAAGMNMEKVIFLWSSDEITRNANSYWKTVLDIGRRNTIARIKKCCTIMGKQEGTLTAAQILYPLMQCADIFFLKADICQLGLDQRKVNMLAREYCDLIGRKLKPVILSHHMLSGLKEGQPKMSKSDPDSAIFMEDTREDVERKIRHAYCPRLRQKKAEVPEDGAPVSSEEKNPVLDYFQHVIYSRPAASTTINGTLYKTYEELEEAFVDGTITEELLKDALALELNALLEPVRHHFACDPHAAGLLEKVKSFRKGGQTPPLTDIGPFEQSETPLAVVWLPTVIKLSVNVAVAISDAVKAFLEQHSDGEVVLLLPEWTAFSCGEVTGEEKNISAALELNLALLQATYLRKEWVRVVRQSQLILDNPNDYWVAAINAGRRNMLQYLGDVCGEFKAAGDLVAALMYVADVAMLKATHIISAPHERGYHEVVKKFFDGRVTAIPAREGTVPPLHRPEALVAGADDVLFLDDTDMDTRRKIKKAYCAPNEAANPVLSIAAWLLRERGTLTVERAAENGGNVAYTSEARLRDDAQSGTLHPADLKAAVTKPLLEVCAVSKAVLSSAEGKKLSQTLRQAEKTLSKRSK

[8] = biological target: T4, Tyrosyl-tRNA synthetase, putative (Trypanosoma cruzi (strain CL Brener)); experiment: Trypanosoma cruzi tyrosyl tRNA synthetase (TcYRS) SOP; type: functional; conditions: 30 µM
[9] = biological target: Chromo domain-containing protein 1 (Saccharomyces cerevisiae (strain ATCC 204508 / S288c) (Baker's yeast)) (UniProt P32657); experiment: ScCHD-1 Enzyme Inhibition Assay; type: functional; conditions: 30 µM; further: in the data most compounds retested in dose-response had high values
Sequence of Chromo domain-containing protein 1 (Saccharomyces cerevisiae (strain ATCC 204508 / S288c) (Baker's yeast)) (P32657 whole entry, the tested form may be a part): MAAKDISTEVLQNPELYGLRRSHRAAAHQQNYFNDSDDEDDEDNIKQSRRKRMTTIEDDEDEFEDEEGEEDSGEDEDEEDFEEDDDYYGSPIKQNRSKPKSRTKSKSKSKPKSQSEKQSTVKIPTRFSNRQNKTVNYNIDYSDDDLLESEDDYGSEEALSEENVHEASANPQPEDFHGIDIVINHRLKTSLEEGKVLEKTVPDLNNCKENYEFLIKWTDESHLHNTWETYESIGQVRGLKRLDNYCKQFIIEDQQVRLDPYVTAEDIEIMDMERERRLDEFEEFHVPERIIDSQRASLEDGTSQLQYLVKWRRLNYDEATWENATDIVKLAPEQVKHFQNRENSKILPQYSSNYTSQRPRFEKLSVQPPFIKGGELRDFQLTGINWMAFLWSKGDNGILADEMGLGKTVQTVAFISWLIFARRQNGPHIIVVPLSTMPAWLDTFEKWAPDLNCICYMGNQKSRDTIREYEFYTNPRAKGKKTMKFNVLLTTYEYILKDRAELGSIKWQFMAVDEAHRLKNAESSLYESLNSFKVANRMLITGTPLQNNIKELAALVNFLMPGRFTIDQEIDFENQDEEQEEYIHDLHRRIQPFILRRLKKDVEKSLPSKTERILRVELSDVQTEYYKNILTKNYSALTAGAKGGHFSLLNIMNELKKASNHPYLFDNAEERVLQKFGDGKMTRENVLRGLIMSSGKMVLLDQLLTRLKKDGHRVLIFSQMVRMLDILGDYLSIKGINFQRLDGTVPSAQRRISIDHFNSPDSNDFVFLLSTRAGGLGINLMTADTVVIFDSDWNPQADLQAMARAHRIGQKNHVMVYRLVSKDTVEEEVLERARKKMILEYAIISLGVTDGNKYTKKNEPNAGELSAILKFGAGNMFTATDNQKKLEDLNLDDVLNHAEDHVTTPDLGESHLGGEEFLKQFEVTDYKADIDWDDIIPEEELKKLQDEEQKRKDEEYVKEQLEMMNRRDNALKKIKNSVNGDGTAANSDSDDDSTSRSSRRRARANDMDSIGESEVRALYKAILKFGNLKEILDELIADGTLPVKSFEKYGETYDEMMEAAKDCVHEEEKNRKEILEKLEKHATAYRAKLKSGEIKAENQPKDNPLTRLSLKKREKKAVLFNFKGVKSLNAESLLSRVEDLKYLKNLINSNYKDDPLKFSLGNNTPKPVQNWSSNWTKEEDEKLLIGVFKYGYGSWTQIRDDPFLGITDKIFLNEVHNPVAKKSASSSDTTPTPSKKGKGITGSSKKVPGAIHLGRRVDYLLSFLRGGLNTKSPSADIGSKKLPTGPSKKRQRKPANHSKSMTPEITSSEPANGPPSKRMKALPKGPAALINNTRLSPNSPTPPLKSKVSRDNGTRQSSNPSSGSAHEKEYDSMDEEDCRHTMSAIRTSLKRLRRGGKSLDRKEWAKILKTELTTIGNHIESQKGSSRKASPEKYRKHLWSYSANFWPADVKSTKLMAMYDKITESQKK

| SMILES | Percent Effect [1] [%] | Percent Effect [2] [%] | Percent Effect [3] [%] | Percent Effect [4] [%] | Percent Effect (Trypanosoma cruzi) [%] | Percent Effect [5] [%] | Percent Effect [6] [%] | Percent Effect (Homo sapiens) [%] | Percent Effect [7] [%] | Percent Effect [8] [%] | Percent Effect [9] [%] |
| --- | --- | --- | --- | --- | --- | --- | --- | --- | --- | --- | --- |
| CNC(=O)c1ccc(C2CN(C(=O)c3cncs3)CCO2)nc1 (configuration not stated) | -2.48 | 20.3 | 5.67 | 6.66 | 1.19 | -1.62 | 11.1 | -10 | 2.15 | 16.9 | -16.6 |
| COCCC1COC2(CCN(C(=O)c3ccco3)CC2)C1 (configuration not stated) | -2.43 | 13.3 | 5.93 | 0.194 | -0.787 | 3.5 | 0.264 | 0.48 | 8.51 | 16.7 | -2.69 |
| O=c1[nH]c2c(c(=O)n1C1CCCCC1)CCC2Nc1ccccc1Cl (configuration not stated) | -2.47 | 6.67 | -9.22 | -1.39 | 4.71 | 92.1 | 5.36 | 33.1 | -9.52 | -7.69 | -11.3 |
| CCOCC1CN(C(=O)CS(C)(=O)=O)Cc2cnn(C)c21 (configuration not stated) | -1.67 | 2.67 | -16.6 | 8.66 | -3.28 | -11.3 | 4.27 | 1.39 | 2.08 | 2.5 | -6.62 |
| Cc1ccccc1CCNC(=O)C1CC(=O)N(CC(F)(F)F)C1 (configuration not stated) | -3.95 | 24.3 | -20.9 | -4.07 | 1.42 | -21.2 | 10.1 | 25.2 | 5.42 | 18.5 | -11.1 |
| Cn1cnnc1C1CCCN(C(=O)c2n[nH]c3ccccc23)C1 (configuration not stated) | -3.18 | 18.2 | -8.06 | -14.8 | 5.19 | -3.16 | 13.8 | -1.86 | 8.57 | 32.9 | -21.5 |
| CN(Cc1nnc(C2CC2)n1C)C1CCN(Cc2ccccc2F)C1 (configuration not stated) | -3.03 | -5.48 | -2.94 | 2.42 | 2.18 | -3.19 | 10.4 | -27.4 | 0 | 8.64 | -4.72 |
| Cc1noc2nc(C3CCN(Cc4cccnc4)CC3)cc(C(F)F)c12 | -3.07 | 1.35 | 4.19 | 1.16 | -6.32 | -1.16 | 2.03 | 25.1 | 2.15 | 3.9 | 1.36 |
| COc1ccc(C2CCCN2C(=O)c2cc3c([nH]c2=O)CCC3)cc1 (configuration not stated) | -6.57 | 5.41 | 2.86 | -3.27 | -2.73 | 4.58 | 17.5 | -1.92 | 11.9 | 8.54 | -6.14 |
| CCC(C(=O)NC)N(c1cccc(C)c1)S(C)(=O)=O (configuration not stated) | -4.2 | 16 | -4.91 | 18.5 | 6.72 | 41.7 | 4.71 | 9.46 | 4.92 | 13.6 | -3.23 |
| O=C(CSc1nc2c(cnn2CCO)c(=O)[nH]1)N1CCCCCC1 | 1.99 | 8.22 | -8.26 | 4.22 | -3.33 | 3.18 | 11.4 | 14.3 | 4.3 | 10 | -2.48 |
| N#Cc1ccc(F)c(CN2CCCC2Cn2cccn2)c1 (configuration not stated) | -4.03 | -8.11 | -4.51 | 13.8 | 1.39 | -0.554 | -0.359 | 4.22 | 4.95 | 1.22 | 4.66 |
| Nc1ncc2c(n1)CN(C1CCCC1)C2=O | -4.34 | 10.4 | -3.73 | 9.11 | 4.82 | -168 | 19.5 | -17.3 | 10.8 | 21 | 121 |
| Cc1oc(C)c(C(=O)NCc2cccnc2N(C)C)c1C | -1.52 | 13.2 | 4.37 | -11.8 | -3.57 | -1.53 | 5.35 | -12.2 | 1.47 | 12.2 | -9.19 |
| CS(=O)(=O)NCC1CCCN(Cc2ccc(F)c3cccnc23)C1 (configuration not stated) | -1.47 | 2.6 | -1.1 | 10.8 | -2.06 | -4.14 | 18.5 | 16.9 | 5.38 | 13.6 | 3.65 |
| CCN1CCN(c2ncc(-c3cc(C)no3)c(-c3ccc(C)s3)n2)CC1 | -2.83 | 4.05 | 7.99 | 2.04 | -5.34 | -4.41 | 2.18 | -6.45 | 6.45 | 11.7 | -15.6 |
| CC(C)c1nccn1CCCNC(=O)c1ccc(N(C)C)nc1 | -2.99 | 8 | -4.43 | 14 | 3.21 | 13.5 | 6.97 | 13.7 | 1.64 | 8.64 | -5.17 |
| CC(=O)Nc1nc(CN2CCn3c(nnc3C3CC3)C2)cs1 | -1.36 | 5.41 | 0.348 | 6.61 | 5.11 | -9.06 | -3.59 | 2.7 | 0.99 | 11 | -3.08 |
| COc1ccccc1C1CNC(=O)c2nc(-c3cnn(C)c3)[nH]c2C1 (configuration not stated) | 0.9 | 10.8 | -0.668 | 22.2 | 3.48 | 1.43 | 10 | 5.8 | 5.82 | 17.1 | -0.454 |
| COc1ccc(CN2CCOC3(CCCN(c4nnc(C)o4)C3)C2)cc1 (configuration not stated) | -4.63 | -2.74 | -4.05 | 6.97 | 5.75 | 2 | 10.4 | -9.72 | 4.17 | -1.24 | -4.74 |
| COCC(O)CNC(=O)c1coc(COc2ccc3sc(C)nc3c2)n1 (configuration not stated) | -0.0441 | 5.48 | 3.03 | 0.244 | -7.25 | 5.46 | 14.7 | 44.1 | 5.38 | 15 | -1.23 |
| Cc1ccc(C)c(NC(=O)c2n[nH]c(-n3cnnc3)n2)c1 | -1.59 | 6.67 | 0.649 | 8.26 | 2.75 | -2.64 | 9.24 | 18.5 | 6.35 | 10.3 | -4 |
